AmpC nodet inh – Promiscuous and Specific Inhibitors of AmpC Beta-Lactamase (assay without detergent) | P00811 | AmpC nitrocefin hydrolysis, absorbance 480 nm, no detergent | 71,000 tested, 1.8% active | Potency, µM (series often up to 28.7 µM) | AID 585, 2007
Target sequence (P00811 whole entry, looked up): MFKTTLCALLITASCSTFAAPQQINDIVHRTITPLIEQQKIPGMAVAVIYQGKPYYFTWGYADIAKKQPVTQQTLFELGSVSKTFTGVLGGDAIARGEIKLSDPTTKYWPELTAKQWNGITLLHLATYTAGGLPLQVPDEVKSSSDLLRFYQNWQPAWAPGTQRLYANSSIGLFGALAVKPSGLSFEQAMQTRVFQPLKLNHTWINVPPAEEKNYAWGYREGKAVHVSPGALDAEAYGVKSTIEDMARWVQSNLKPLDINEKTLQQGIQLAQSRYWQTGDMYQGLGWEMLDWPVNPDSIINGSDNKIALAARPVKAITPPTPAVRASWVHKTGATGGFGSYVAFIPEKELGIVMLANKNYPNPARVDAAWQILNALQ
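Enzyme, pH 7.0 phosphate. Compound titrations were pre-incubated with AmpC for 15 min at room temperature before nitrocefin (stock 800 uM) addition; product formation was recorded at 480 nm every 20 s for 4 min.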
SmPrx2 inh – Schistosoma Mansoni Peroxiredoxins (Prx2) | Potency, µM | AID 448, 2006 | 65,000 tested, 0.07% active | S. mansoni Prx2 activity coupled to TGR/GSH (TGR is thioredoxin glutathione reductase), NADPH fluorescence loss, qHTS | Schistosoma mansoni peroxiredoxin 2 (Prx2)
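Purified S. mansoni TGR and Prx2 in pH 7.4 phosphate buffer with EDTA and Tween-20 were preincubated with compounds for 15 min. Further NADPH/GSH was added, then a 2.5 mM H2O2 aliquot initiated turnover, followed kinetically by NADPH fluorescence.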
AmpC inh det – Promiscuous and Specific Inhibitors of AmpC Beta-Lactamase (assay with detergent) | 71,000 tested, 0.09% active | P00811 | purified AmpC, nitrocefin hydrolysis with detergent | Potency, µM (top dose mostly 28.7 µM); active = well fitted curve in the direction sought with a large enough effect; inconclusive = small, poorly fitted or top-dose-only effect
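E. coli AmpC (5.3 nM) in 20 mM phosphate pH 7.0 with 0.01% Triton X-100, preincubated 15 min RT with compound; nitrocefin (2 uL of 800 uM stock) hydrolysis followed by 480 nm absorbance every 20 s over 4 min.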
LT uptake inh – qHTS Assay for Anthrax Lethal Toxin Internalization. Cells, anthrax lethal toxin internalization, FRET ratio (460/530). Potency, µM (highest dose often 40 µM), usual class: inhibitors. 70,000 tested, 0.67% active; also: nearly all actives have a fitted effect of over 50% in size
Hits are given with their value; i = inactive; ? = inconclusive; nt = no result given; [ ] = another dose, or the depositor's remark. Most compounds without a hit are left out; they make up all but 2.6% or so of the library. Unless noted, calls follow the shape of the full dose curve.

SMILES	AmpC nodet inh	SmPrx2 inh	AmpC inh det	LT uptake inh
Cc1ccc(C2CC(c3ccccc3C)n3nc(N)nc3N2)cc1 (stereo not given)	3.98µM[single pt active]	i	i	i
Nc1ncnc2nc[nH]c12.Nc1ncnc2nc[nH]c12.[Cl][Pt]([Cl])([Cl])[Cl]	i[5.75 µM]	i	i[5.75 µM]	i[8 µM]
S=C=Nc1cccc(C2(N3CCCCC3)CCCCC2)c1	i	i	i	12.6µM
COc1ccc2[nH]cc(CCNc3nc(-c4ccc(N(C)C)cc4)nc4ccccc34)c2c1	?	i	i	?
O=C(C1CCC(CNc2c(N3CCCCC3)c(=O)c2=O)CC1)N1CCN(c2ccccn2)CC1 (stereo not given)	4µM[single pt active]	i	i	i
Cc1cc(=O)[nH]c(SCc2cc(=O)n3nc(C)sc3n2)n1	3.98µM[single pt active]	i	i	i
NC(=O)COc1ccc(=O)n(-c2ccccc2)n1	3.98µM[single pt active]	i	i	i
O=S(=O)(NCCO)c1cc[c]([Sb](=[O])([OH])[OH])cc1	i[5.75 µM]	i	i[5.75 µM]	i[8 µM]
Cc1ccc(S(=O)(=O)n2c3ccccc3c3nnc(C(=O)c4ccccc4)nc32)cc1	nt	nt	nt	i[8 µM]
Cc1c(Cl)cccc1NC(=O)c1cc(-c2ccc(O)cc2)on1	13µM[single pt active]	i	i	?
CCCCOc1ccc(S(=O)(=O)n2c(C)nc3ccccc32)cc1	i	i	i	?
COC(=O)C1=C(C)NC2=C(C(=O)CC(C)(C)C2)C1c1cccc(C)n1 (stereo not given)	i	i	i	i
c1ccc(-c2cccc(N3CC4(CCNCC4)C3)c2)cc1	i	i	i	i
Cc1ccc(OCC(=O)Nc2ccc(S(=O)(=O)Nc3onc(C)c3C)cc2)cc1	i	i	i	i
C[C@H]1C[C@@H]2[C@H]3CCC4=CC(=O)C=C[C@@]4(C)[C@]3(Cl)[C@@H](Cl)C[C@]2(C)[C@]1(O)C(=O)COP(=O)(O)O	i[5.75 µM]	i	i[5.75 µM]	i[8 µM]
COc1ccc(S(=O)(=O)Cc2ccc(C(=O)NCc3cccnc3)o2)cc1	3.98µM[single pt active]	i	i	i
CCOc1cccc(-c2nnc3sc(COc4ccc(C)cc4)nn23)c1	i	i	i	i
CCc1ccccc1N1CC23C=CC(O2)C(C(=O)OCC(C)C)C3C1=O (stereo not given)	i	i	i	i
Cn1c(=O)c(-c2cc(F)cc(F)c2)nc2cnc(N3CCNCC3)nc21	i	i	i	?
COc1ccc(S(=O)(=O)Cc2ccc(C(=O)NCc3ccc(F)cc3)o2)cc1	3.98µM[single pt active]	i	i	?
Nc1ccn([C@@H]2O[C@H](COC(=O)C34CC5CC(CC(C5)C3)C4)[C@@H](O)[C@@H]2O)c(=O)n1	i[5.75 µM]	i	i[5.75 µM]	?
N#CC1=C(N)Oc2cc(O)ccc2C1c1cccs1 (stereo not given)	i	nt	i	i
O=C(Nc1ccc(CN2CCOCC2)cc1)c1ccc(-c2ccc(Br)cc2)o1	i	i	i	12.6µM
Cc1cc2ccccc2n1CCNC(=O)C(C)C	i	i	i	i
CCOC(=O)N1CCN(c2c(NCCc3ccc(OC)c(OC)c3)c(=O)c2=O)CC1	3.98µM[single pt active]	i	i	i
SMILES	AmpC nodet inh	SmPrx2 inh	AmpC inh det	LT uptake inh
O=C(Cn1c(=O)oc2cc(S(=O)(=O)N3CCCCCC3)ccc21)NC1CCCCCCC1	3.98µM[single pt active]	i	i	i
Nc1ncnc2c1nc(Sc1ccc(Cl)cc1)n2[C@@H]1O[C@H]2COP(=O)(O)O[C@@H]2[C@H]1O	i	i	i	i
O=C(CCCC1=NS(=O)(=O)c2ccccc2N1)N1CCN(c2ccc(Cl)cc2)CC1	4µM[single pt active]	i	i	?
Nc1c(C(=O)Nc2ccc3c(c2)OCCO3)nnn1CCc1ccccc1	4µM[single pt active]	i	i	?
O=C(NC1CCCCC1)N1CCC(n2c(=O)[nH]c3ccccc32)CC1	3.16µM[single pt active]	i	i	i
Cc1ccc2oc(=O)c3cc(C(=O)N4CCN(C(=O)c5ccco5)CC4)sc3c2c1	i	i	i	i
O=C(Nc1ccc2c(c1)OCO2)C1Cc2ccccc2CN1S(=O)(=O)c1cccs1 (stereo not given)	10µM[single pt active]	i	i	?
CC[C@H]1CC[C@H]2[C@@H]3CC=C4C[C@H](OC(C)=O)[C@@H](N)C[C@@]4(C)[C@H]3CC[C@@]12C	i[5.75 µM]	i	i[5.75 µM]	?
CCCOc1cccc(C(=O)Nc2cccc(NC(=O)c3ccco3)c2)c1	i	nt	i	5.01µM
CC(C)(C)n1nc2c(c1NC(=O)COc1ccc(Cl)cc1)CSC2	12.6µM	i	i	?
O=C(O)C[n+]1ccccc1	i[5.75 µM]	i	i[5.75 µM]	i[8 µM]
CCC/C=C(\CCC)C(NS(=O)(=O)c1ccc(C(F)(F)F)cc1)c1ccc(C(=O)OC)cc1 (stereo not given)	13µM	i	i	i

Source: PubChem BioAssay (National Center for Advancing Translational Sciences (NCATS))
